Results with a measured potency or affinity are listed apart. Calls of active or inactive are those of the source. No rule for the calls is given here.
Assay: HepG2 cell cytotoxicity, dose response, cytotoxicity control, plate reader, cherry-pick, antagonist series (AID 743416)
Details: series mostly up to 26 µM
With `O=C(Nc1ccc(N2CCN(C(=O)c3ccc(Cl)cc3)CC2)cc1)c1cc2ccccc2o1` the outcome was “inactive”. With `O=C(Nc1cccc(O)c1)c1cc(-c2ccc3c(c2)OCO3)on1` the outcome was “inactive”. With `C[C@@H]1CN([C@@H](C)CO)C(=O)c2cc(NS(=O)(=O)c3ccc(F)cc3)ccc2O[C@H]1CN(C)Cc1ccc(-c2ccccc2)cc1` the outcome was “inactive”. With `O=C(Nc1nc2c(s1)CCCC2)C1COc2ccccc2O1` (stereo not drawn) the outcome was “inactive”. With `CSc1nc2ccc(NC(=O)c3ccccn3)cc2s1` the outcome was “inactive”. With `COc1ccc(-c2cc(C(=O)N3CCOCC3)no2)cc1` the outcome was “inactive”. In the case of `Cn1cccc1C(=O)OCC(=O)Nc1ccc2c(c1)OCCO2`, the outcome is reported as “inactive”. For `Cc1cnc(NC(=O)c2ccc(OCC3CCCO3)cc2)s1` (stereo not drawn), the outcome was “inactive”.

Source: PubChem BioAssay
